In PubChem BioAssay (Tox21) one finds outcome data, which are given here for 40 compounds.

Results filed as inconclusive are left out. Calls of active or inactive are those of the source. Calls follow the shape of the full dose curve.

This experiment is described as follows: qHTS assay to identify small molecule agonists of the NFkB signaling pathway - cell viability counter screen (AID 1159515). Also: nearly all actives have a fitted effect of over 55% in size. As to conditions: NFkB-bla ME-180 viability, CellTiter-Glo luminescence, 5 h; series mostly up to 61 µM. The text has this: National Center for Advancing Translational Sciences [NCATS]
NIH Chemical Genomics Center [NCGC]
U.S. Environmental Protection Agency [EPA]
National Institutes of Environmental Health Sciences [NIEHS]
National Toxicology Program [NTP]
U.S. Food and Drug Administration [FDA]
Transcription factors and their stimulated target gene expression play pivotal roles across many cellular processes including responses to environmental stimuli. Proper regulation of associated pathways is critical to maintain cell health and function. Constitutive activation of transcription factor pathways has been implicated in tumors as it may block cellular functions such as apoptosis and lead to invasion and metastasis. One important transcription factor that stimulates gene expression in response to cytokines, UV radiation, and other stimuli is nuclear factor-kappa B (NFkB). To measure activation of the NFkB pathway, the CellSensor NFkB-bla ME-180 cell line (Life Technologies, Carlsbad, CA) that stably expresses beta-lactamase reporter gene under the regulation of a NF-kB response element was used. This assay allows measurement of the NFkB pathway activity induced by compounds in a ME-180 cell line. This system quantitates NF-kB activity using a FRET-based assay system where beta-lactamase expression disrupts FRET, allowing for fluorescent measurement of activity. This cell line has been used to screen the Tox21 10K compound library and to identify compounds that induce the NFkB pathway activity. The cytotoxicity of the Tox21 compound library against the NFkB-bla ME-180 cell line was tested in parallel by measuring cell viability using the CellTiter-Glo assay in the same wells.
Tox21 Assay Protocol Summary:
NFkB-bla ME-180 cells were dispensed at 2,000 cells/6 uL of assay medium per well into black wall/clear-bottom 1536-well plates using a Multidrop Combi (ThermoFisher Scientific, Waltham, MA) dispenser. After the assay plates were incubated at 37 C and 5% CO2 for an overnight, 23 nL of compounds dissolved in DMSO, positive controls or DMSO only was transferred to the assay plate by a Pintool station (Kalypsys, San Diego, CA). The assay plates were incubated at 37 C and 5% CO2 for 5 hr. One uL of LiveBLAzer B/G FRET substrate (Life Technologies) was added using a Flying Reagent Dispenser (Aurora Discovery, San Diego, CA) and the plates were incubated at room temperature for 1.5 hr. Fluorescence intensity (405 nm excitation, 460 nm and 530 nm emissions) was measured using an Envision plate reader (PerkinElmer, Shelton, CT). For cytotoxicity, 3 ul/well of CellTiter-Glo reagent was added into the assay plates using an FRD. After 30 min incubation at room temperature, the luminescence intensity was measured using a ViewLux plate reader (PerkinElmer).
With `NC(=O)OCC(COC(N)=O)c1ccccc1`, the call was inactive.
Consider `CC(C)=CCC/C(C)=C/CO`, for which the compound was classed as inactive.
Regarding `CC1=NN(c2ccccc2)C(=O)C1`, the outcome was inactive.
For the compound `CC(=O)/C=C/C1=C(C)CCCC1(C)C`, the compound was called inactive.
On to `CC(C)(C)NCC(O)c1ccc(O)c(CO)c1` (stereo not given), for which the call was inactive.
On to `NC(=O)NO`, for which the call was inactive.
Take `C[C@]12C[C@H](O)[C@H]3[C@@H](CCC4=CC(=O)CC[C@@]43C)[C@@H]1CC[C@@H]2C(=O)CO`: the call was inactive.
The same measure for `Cc1cnc(NC(=O)C2=C(O)c3ccccc3S(=O)(=O)N2C)s1`: “inactive”; for `CCCCCCCC(=O)OCC(O)CO` (stereo not given): “inactive”; for `NCCNc1cccc2ccccc12`: “inactive”.
For `CC(C)Cc1ccc(C(C)C(=O)O)cc1` (stereo not given), the call was inactive.
On to `COc1ccc(C(=O)c2ccccc2)c(O)c1`, for which the call was inactive.
With `CCOC(=O)C(C)(C)Oc1ccc(Cl)cc1`, the call was inactive.
On to `OCCCc1ccccc1`, for which the compound was called inactive.
For `C[C@]12CC[C@@H]3c4ccc(O)cc4C[C@@H](CCCCCCCCCS(=O)CCCC(F)(F)C(F)(F)F)[C@H]3[C@@H]1CC[C@@H]2O` (stereo not given in full) the value was “inactive”; for `NC(=O)N/N=C/c1ccc([N+](=O)[O-])o1`, “inactive”; for `C#C[C@]1(O)CC[C@H]2[C@@H]3CCC4=CC(=O)CC[C@@H]4[C@H]3CC[C@@]21CC`, “inactive”.
Consider `C=C(C)C(N)=O`, for which the outcome was inactive.
The same measure for `CCCCOC(=O)CCCCCCCCC(=O)OCCCC`: “inactive”; for `NC(=O)N1c2ccccc2C=Cc2ccccc21`: “inactive”; for `NC(=O)c1ccc([N+](=O)[O-])cc1Cl`: “inactive”.
As for `CCN1CCCC1=O`, the compound was called inactive.
For `CCCCNC(=O)NS(=O)(=O)c1ccc(N)cc1` the value was “inactive”; for `O=C1CCCCCN1`, “inactive”; for `Cc1cccc2ccccc12`, “inactive”.
Consider `O=C(O)Cc1cccc2ccccc12`, for which the call was inactive.
As for `COCC(C)N` (stereo not given), the call was inactive.
On to `c1ccc2[nH]c(-c3cscn3)nc2c1`, for which the call was inactive.
Turning to `O=c1cc[nH]c(=O)[nH]1`, the result was inactive.
For `CC(O)COc1ccccc1` (stereo not given) the value was “inactive”; for `N[C@@H](Cc1c[nH]c2ccc(O)cc12)C(=O)O`, “inactive”; for `CCc1cc(C(N)=S)ccn1`, “inactive”.
Turning to `C=C(C)OC(C)=O`, the call was inactive.
With `CCCCOCCOCCOC(C)=O`, the compound was called inactive.
`CCCCOCCOCCSC#N`: the compound was classed as inactive.
The same measure for `O=C(OCc1ccccc1)c1ccccc1`: “inactive”.
In the case of `CC1(C)O[C@@H]2[C@@H](CO[C@@]3(COS(N)(=O)=O)OC(C)(C)O[C@@H]23)O1`, the call was inactive.
On to `O=c1c(-c2ccc(O)cc2)coc2cc(O)cc(O)c12`, for which the compound was classed as inactive.
For `COc1cc(C=O)ccc1O`, the call was inactive.
In the case of `C[C@]12CC[C@@H]3c4ccc(O)cc4CC[C@H]3[C@@H]1CCC2=O`, the outcome was inactive.
